According to the supplement of paper PMC7695840:
Where a name gives a salt, the structure may show the parent alone.

System: Staphylococcus aureus MW2 (mecA+)
Experiment: normalized DsRed fluorescence (growth of mecA+ strain) (fraction of control range); higher = more growth of mecA+ strain
Conditions: compound concentration: 150 uM; cefoxitin: subinhibitory; fluorescent label: DsRed
Procedure, shortened: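 Pre-induced S. aureus MW2 cells with the gene (DsRed) and without it (GFP) were mixed 1:1 in LB holding a subinhibitory antibiotic dose set daily and grown on 150 μM compound (1.5% DMSO) in 1536-well plates, single replicate, for 20 h at 37 °C. DsRed (540/590) and GFP (485/520) readings were scaled per plate between single-strain control medians. Plates with high untreated ratios and rows with DsRed/GFP >10 were excluded.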

Compound | normalized DsRed fluorescence
CCCCC1C(=O)N(c2ccccc2)N(c2ccccc2)C1=O [Phenylbutazone (Butazolidin, Butatron)] | 0.436
CC1=C(/C=C/C(C)=C/C=C/C(C)=C\C(=O)O)C(C)(C)CCC1 | 0.671
Cc1cn([C@@H]2C[C@@H](O)[C@H](CO)O2)c(=O)[nH]c1=O [Telbivudine (Sebivo, Tyzeka)] | 0.951
CCC(C)n1ncn(-c2ccc(N3CCN(c4ccc(OCC5COC(Cn6cncn6)(c6ccc(Cl)cc6Cl)O5)cc4)CC3)cc2)c1=O (centres undefined) | 0.642
O=c1[nH]cnc2c1ncn2[C@H]1CC[C@@H](CO)O1 [Didanosine (Videx)] | 0.652
CNNCc1ccc(C(=O)NC(C)C)cc1 | 0.606
COc1ccccc1OCC(O)COC(N)=O (centres undefined) | 0.692
O=C(NC(Cc1cc(=O)[nH]c2ccccc12)C(=O)O)c1ccc(Cl)cc1 (centres undefined) [Rebamipide] | 0.942
Cc1cc(C(C)(C)C)cc(C)c1CC1=NCCN1 | 0.52
N[C@@H](Cc1ccc(O)c(O)c1)C(=O)O | 0.611
NCCc1c[nH]cn1 | 0.661
O=C1NCC2(CCN(CCc3ccccc3)CC2)O1 | 0.724
COc1ccc2[nH]c([S+]([O-])Cc3ncc(C)c(OC)c3C)nc2c1 (centres undefined) | 1.2
CC[C@]1(O)C[C@H]2CN(CCc3c([nH]c4ccccc34)[C@@](C(=O)OC)(c3cc4c(cc3OC)N(C=O)[C@H]3[C@@](O)(C(=O)OC)[C@H](OC(C)=O)[C@]5(CC)C=CCN6CC[C@]43[C@@H]65)C2)C1 | 0.633
CC(=O)Oc1ccccc1C(=O)O [Aspirin (Acetylsalicylic acid)] | 0.803
CCC(=O)NCC[C@@H]1CCc2ccc3c(c21)CCO3 | 0.671
CN(C)CC[C@@H](c1ccc(Cl)cc1)c1ccccn1 | 0.588
CC(C(=O)O)c1cccc(Oc2ccccc2)c1 (centres undefined) | 0.467
CCOC(=O)c1ncn2c1CN(C)C(=O)c1cc(F)ccc1-2 | 0.611
CN(C)c1cc(NC(=O)CNC(C)(C)C)c(O)c2c1C[C@H]1C[C@H]3[C@H](N(C)C)C(O)=C(C(N)=O)C(=O)[C@@]3(O)C(O)=C1C2=O [Tigecycline] | 0.779

Compound | normalized DsRed fluorescence
O=C(O)c1cccc(-c2noc(-c3ccccc3F)n2)c1 [PTC124 (Ataluren)] | 0.473
COc1cc2nc(N3CCN(C(=O)C4CCCO4)CC3)nc(N)c2cc1OC (centres undefined) [Terazosin HCl (Hytrin)] | 0.745
CC(C)(S)[C@@H](N)C(=O)O | 1.21
CC(C)NCC(O)c1ccc(O)c(O)c1 (centres undefined) [Isoprenaline hydrochloride] | 0.758
Nc1nc(Cl)nc2c1ncn2[C@H]1C[C@H](O)[C@@H](CO)O1 [Cladribine] | 0.824
COc1cc2c(cc1OC)CC(=O)N(CCCN(C)C[C@H]1Cc3cc(OC)c(OC)cc31)CC2 [Ivabradine HCl (Procoralan)] | 0.555
CCN(CCCCOC(=O)c1ccc(OC)c(OC)c1)C(C)Cc1ccc(OC)cc1 (centres undefined) | 0.559
Nc1ccc(C(=O)NCC(=O)O)cc1 | 0.671
CCn1cc(C(=O)O)c(=O)c2cc(F)c(N3CCNCC3)nc21 [Enoxacin (Penetrex)] | 0.928
c1ccc(CC2=NCCN2)cc1 | 0.835
Nc1ncnc2c1ncn2[C@@H]1O[C@H](CO)[C@@H](O)[C@@H]1O | 0.346
NC[C@@H]1O[C@H](O[C@H]2[C@@H](O)[C@H](O[C@@H]3[C@@H](O)[C@H](N)C[C@H](N)[C@H]3O[C@H]3O[C@H](CN)[C@@H](O)[C@H](O)[C@H]3N)O[C@@H]2CO)[C@H](N)[C@@H](O)[C@@H]1O | 0.718
Nc1nc(F)nc2c1ncn2[C@@H]1O[C@H](COP(=O)(O)O)[C@@H](O)[C@@H]1O | 0.656
OCCN1C[C@H](O)[C@@H](O)[C@H](O)[C@H]1CO | 0.724
C[C@@H]1CC(=O)NN=C1c1ccc(NN=C(C#N)C#N)cc1 [Levosimendan] | 0.512
CC1(C)O[C@@H]2C[C@H]3[C@@H]4CCC5=CC(=O)C=C[C@]5(C)[C@@]4(F)[C@@H](O)C[C@]3(C)[C@]2(C(=O)CO)O1 | 0.613
CN1CCN(C2=Nc3cc(Cl)ccc3Nc3ccccc32)CC1 [Clozapine (Clozaril)] | 1.01
CCOC(=O)OC(C)OC(=O)[C@@H]1N2C(=O)[C@@H](NC(=O)[C@H](N)c3ccccc3)[C@H]2SC1(C)C (some centres undefined) | 0.591
CCOC(=O)[C@H](CCc1ccccc1)N[C@@H](C)C(=O)N1Cc2cc(OC)c(OC)cc2C[C@H]1C(=O)O [Moexipril HCl] | 0.48
